# Assay results published in publication PMC7819943, “Rice protein-binding microarrays: a tool to detect cis-acting elements near promoter regions in rice”.
# Over roughly 35,000 sequences, “fluorescence intensity (a.u.)” has its median near 10,000; the highest 2% begin near 52,000. The full list was thinned out, with the highest values kept by preference.
# Target: T1, OsWOX13 (Oryza sativa, UniProt Q5QMM3 1-267)
# T1 sequence: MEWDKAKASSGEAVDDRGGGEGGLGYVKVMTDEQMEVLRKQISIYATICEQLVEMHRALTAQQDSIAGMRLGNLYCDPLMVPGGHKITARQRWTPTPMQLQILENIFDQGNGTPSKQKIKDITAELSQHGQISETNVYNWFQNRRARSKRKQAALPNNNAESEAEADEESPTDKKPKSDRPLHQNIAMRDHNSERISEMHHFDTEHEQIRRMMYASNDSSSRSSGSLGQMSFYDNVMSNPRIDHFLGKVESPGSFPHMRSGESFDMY
# Test: protein-binding microarray (RPBM); PBS, 2% BSA, 51.3 ng/ul salmon testes DNA, 50 uM zinc acetate, 200 nM TF, 25 C, 1 h; high values mean tight binding
# Settings: protein: recombinant; tags: N-terminal polyhistidine and DsRed monomer fusion (pET32a); label: CyDye5-dUTP incorporated in the synthesized complementary strand; 3' TTTTT single-stranded linker to array surface; dsDNA, one strand shown
# In short: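 An Axon 4000B scanner gave the binding signal as per-feature fluorescence intensity in arbitrary units. This followed washing of a custom Agilent array that had been incubated for 1 h at 25 °C with 200 nM protein in PBS, 2% BSA, salmon testes DNA and 50 µM zinc acetate. The proteins were transcription factors fused at the N-terminus to polyhistidine and DsRed, expressed in E. coli BL21-CodonPlus and purified on Ni–NTA.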
row,Sequence,binding signal
1,ATTAAGATTGATTAATTGTTGCTTGGTTAATAGCCACTTACGGAGTCACCTAGTGCAG,47500 fluorescence intensity (a.u.)
2,TTTCTGATTTACGTGGCTTGTGAGTAGGGCGCCTCCTCATCGGAGTCACCTAGTGCAG,8000 fluorescence intensity (a.u.)
3,AAGTAATTTAGTCAACTCTAAAAGTAACTATGTGTGTGTGCGGAGTCACCTAGTGCAG,17300 fluorescence intensity (a.u.)
4,GCATCGGAATTTTGGATGTGATTGCCTGCATCGGATGGATCGGAGTCACCTAGTGCAG,18200 fluorescence intensity (a.u.)
5,TTCATAATTAGCACATGTTTACTGTGGTATCACATGGACTCGGAGTCACCTAGTGCAG,25200 fluorescence intensity (a.u.)
6,TCCCATTGATTTGATCCAGCTAATTAATTAATTCGATCCACGGAGTCACCTAGTGCAG,49900 fluorescence intensity (a.u.)
7,CATTGGAATTGATGATCACATTATACATGGATTTGACCCACGGAGTCACCTAGTGCAG,30600 fluorescence intensity (a.u.)
8,CCCCATCGTCACTTATAATTTATGAATAAAACTTTTAGATCGGAGTCACCTAGTGCAG,4840 fluorescence intensity (a.u.)
9,TCATAATTAATTAGAAGTGGCTGCATGTGAGAATGTTTGGCGGAGTCACCTAGTGCAG,53800 fluorescence intensity (a.u.)
10,CACCAATTTGATTGTTTTATTATTTTAAATCTTCAGTACTCGGAGTCACCTAGTGCAG,14200 fluorescence intensity (a.u.)
11,ATTTGTCTAGTACTCCTAATTGGTACATCGACGATCTGCGCGGAGTCACCTAGTGCAG,6670 fluorescence intensity (a.u.)
12,AATATACTTAATTACCTCTATTAGTTAATATACTTAACACCGGAGTCACCTAGTGCAG,12000 fluorescence intensity (a.u.)
13,TTGTAAAATTATATTTATTTAAGATGAAGGGAGTACTATCCGGAGTCACCTAGTGCAG,4920 fluorescence intensity (a.u.)
14,TCTCATTGACAAGCCAACAAACGCACAGTGTGACAAGCTCCGGAGTCACCTAGTGCAG,3600 fluorescence intensity (a.u.)
15,ATGGCTAATTATGGACTAATTAGACTCAAAAGATTCGTTTCGGAGTCACCTAGTGCAG,19800 fluorescence intensity (a.u.)
16,TTTGGATTGGCCAGAACAAGATATACTTTCGAATCTTTTGCGGAGTCACCTAGTGCAG,11300 fluorescence intensity (a.u.)
17,AAAATATAATCAAAATAATTTACTTATCCATGTAATCATACGGAGTCACCTAGTGCAG,3770 fluorescence intensity (a.u.)
18,CCTAATTAATCCATAATTATCAAAAGTTTACTGTAGCATCCGGAGTCACCTAGTGCAG,62800 fluorescence intensity (a.u.)
19,GGCGCACTGATTGTTCATGATTGATGCAGTGATCCGGGCACGGAGTCACCTAGTGCAG,59600 fluorescence intensity (a.u.)
20,AGGTGATCATGCAAGGTAGTCAACAGTGTACTGCTAGTTACGGAGTCACCTAGTGCAG,53800 fluorescence intensity (a.u.)
21,CGGTCAAATTATCCAAATTAATTAAAGAGGGAACTCGGTCCGGAGTCACCTAGTGCAG,35300 fluorescence intensity (a.u.)

row,Sequence,binding signal
1,GGCTTCCTTAATTGTACATGTCTCTCTTCATTCTGCTGCACGGAGTCACCTAGTGCAG,5930 fluorescence intensity (a.u.)
2,TAAATTTAAACGGTAAATTAAGGAGAGGGAGGTCATTCTTCGGAGTCACCTAGTGCAG,6560 fluorescence intensity (a.u.)
3,ATTTAATTTAATTTAATTGTTCCTCCTCTTCTTCTTCTCTCGGAGTCACCTAGTGCAG,41000 fluorescence intensity (a.u.)
4,GATAGATTAATATATGATATATCTTTTCACAAACATACAACGGAGTCACCTAGTGCAG,10500 fluorescence intensity (a.u.)
5,TCAGCTAATCAGCTAACTGGTCCTTTTCCTACTTCCCTTGCGGAGTCACCTAGTGCAG,8010 fluorescence intensity (a.u.)
6,AGCCTAATTAATCTATAATTAGAGAATGTTTACTGTAGCACGGAGTCACCTAGTGCAG,46200 fluorescence intensity (a.u.)
7,TATGATTGATTGGAGGGATCAATTAATTACTCATTCTCCACGGAGTCACCTAGTGCAG,64700 fluorescence intensity (a.u.)
8,CCTAATTTGCGTGATTGGATTGGTTGGTTGTGTTGTAATGCGGAGTCACCTAGTGCAG,65000 fluorescence intensity (a.u.)
9,GTTGGTTAATTGCAATTTAATTGTTGTATTGTAAGAGTCTCGGAGTCACCTAGTGCAG,56100 fluorescence intensity (a.u.)
10,GGATGAAATTAGCCCATCAGCAATTACGTGTAGGCCGTAGCGGAGTCACCTAGTGCAG,3690 fluorescence intensity (a.u.)
11,TGTTAGATGATAAAACATGATTAATATTTTATGCGTGACTCGGAGTCACCTAGTGCAG,8120 fluorescence intensity (a.u.)
12,ATCTAAATTGTTTTAGATTTGTGCACAAGAACAAAAGAGACGGAGTCACCTAGTGCAG,16800 fluorescence intensity (a.u.)
13,GTCATTTTAATTGCAAATGCTTTTATATGTTGTTTCTTTCCGGAGTCACCTAGTGCAG,6630 fluorescence intensity (a.u.)
14,ATGATTAGCAGCTGATTACTGTAGCATTACTGTAGCAAATCGGAGTCACCTAGTGCAG,45200 fluorescence intensity (a.u.)
15,TGATTGATTGCTTGATTGGGAGTGTCCTTTGGGCGAGCTGCGGAGTCACCTAGTGCAG,64900 fluorescence intensity (a.u.)
16,AATCAATTTAATAATTGATTAAACAGAGCAAATTTTAGCTCGGAGTCACCTAGTGCAG,65100 fluorescence intensity (a.u.)
17,GTGTGTGATGGGTTAATCGATGTGCTATGTTATTGGTTTCCGGAGTCACCTAGTGCAG,5310 fluorescence intensity (a.u.)
18,ATGTGATTATTTCGTCCTGCTGTAAACTTGGTGCAAGTGACGGAGTCACCTAGTGCAG,18600 fluorescence intensity (a.u.)
19,TTCACGCTTGATTGGGCTGGGATTAAGGCCCATTTATACACGGAGTCACCTAGTGCAG,23500 fluorescence intensity (a.u.)
20,ATATATATATATATATATATATATATATATATAAACCCAACGGAGTCACCTAGTGCAG,24000 fluorescence intensity (a.u.)
21,TCTAAACTAATCTAATCTAGCAACGCGATTTAGCCGATACCGGAGTCACCTAGTGCAG,9190 fluorescence intensity (a.u.)
